High-throughput results (PubChem BioAssay)
CHX counter: affects cycloheximide protein synthesis inhibition readout, counter-screen; max response, %; cell reporter, cycloheximide protein synthesis inhibition counterscreen; AID 2314; 300,000 tested, 12% active; in the data active means max response mostly above about 13%, no sharp cut-off; inactive means mostly below about 14%; further: read at 38.3 µM for the half of the compounds with a filed dose; 0% is about no effect
Sm TGR inh: S. mansoni TGR enzyme inhibition; 360,000 tested, 3% active; purified TGR, DTNB reduction, TNB absorbance 405 nm; Potency, µM (titrated, usually from 114 µM), for inactives: at the top dose activity change, negative = inhibition, actives largely listed as inhibitors; further: potency means the concentration at half of the fitted maximal effect; on the % scale 0 is the no-effect control and ±100 the full control effect; nearly all actives have a fitted effect of over 60% in size
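First, TGR (20 nM dispensed) and NADPH were mixed with compound. Second, a 15 min room-temperature incubation followed. Third, further NADPH and then DTNB were added to start the reaction. Finally, TNB absorbance was monitored kinetically.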
Pf growth 48h: inhibits P. falciparum growth in the first generation, 48 h. P. falciparum luciferase growth in erythrocytes, 48 h. Potency, µM (top dose mostly 28.7 µM), without a hit: top-dose activity change, negative = inhibition, actives largely listed as inhibitors. 310,000 tested, 5.9% active. AID 504832; further: potency means the concentration at half of the fitted maximal effect; on the % scale 0 is the no-effect control and ±100 the full control effect
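A one-generation exposure of luciferase-tagged malaria parasites in RPMI 1640/Albumax erythrocyte culture, 37 C and 5% CO2. Inhibition is inferred from decreased luminescence after adding detection reagent.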
Shiga inhibitor: blocks Shiga toxin action in Vero cells | Vero cells, Shiga toxin protein synthesis inhibition reporter | inhibition, % at 38.7 µM | 290,000 tested, 9.2% active | AID 2315; in the data active means inhibition mostly above about 28%, no sharp cut-off; inactive means mostly below about 43%; further: 0% is about no effect
Pf growth 96h: P. falciparum growth inhibition at 96 hours; P. falciparum luciferase reporter growth, 96 h; Potency, µM (highest dose often 28.7 µM), without a hit: at the highest dose activity change, negative = inhibition, usual class: inhibitors; 320,000 tested, 6.9% active; further: potency means the concentration at half of the fitted maximal effect; on the % scale 0 is the no-effect control and ±100 the full control effect
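Two-generation exposure (96 h) targets delayed-death phenotype. Reporter parasites carrying integrated firefly luciferase, in red cells at 2% hematocrit and 0.05% parasitemia final, kept at 37 C, 5% CO2; luminescence loss indicates inhibition.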
NS1 function inh: blocks influenza NS1 protein function. 270,000 tested, 0.4% active. Potency, µM (highest dose often 46.1 µM), inactives show at the highest dose activity, positive = more growth; calls by dose curve; further: potency means the concentration at half of the fitted maximal effect; actives are rising curves; nearly all actives have a fitted effect of over 50% in size
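Growth recovery, yeast-based: influenza A NS1 expressed in S. cerevisiae causes slow growth, and suppressors are detected by OD600. The parent strain without NS1 is used as positive control.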
* = called active by the depositor; ? = inconclusive; . = not tested or not shown; [ ] = remark or other dose. An excerpt weighted towards active compounds, which were near 21% of everything screened. Unless noted, the call rests on the fitted dose curve; in most records, active means well fitted curve in the direction sought with a large enough effect; inconclusive means small, poorly fitted or top-dose-only effect, or another doubt; inactive means no such curve, though single readings can be large; an effect the other way counts as inactive or inconclusive.

SMILES	CHX counter	Sm TGR inh	Pf growth 48h	Shiga inhibitor	Pf growth 96h	NS1 function inh
CCCn1nnc(NC(=O)c2ccc(Br)cc2)n1	44.8*	3.5%	200.7%	98.8*	96.6%	-7.6%[9.22 µM]
Cc1cc(NCCC(C)C)n2nc(C)c(-c3ccccc3)c2n1	15.9	-1.5%	9.28µM*	37.3	.	-17.3%
O=C(/C=C/Nc1ccc(S(=O)(=O)Nc2ncccn2)cc1)c1ccc2ccccc2c1	0.7	-15.4%	3.4%	4.5	23.7%	-0.5%
COc1ccc(NC(=O)CCc2c(C)nc3c(-c4ccc(F)cc4)c(C)nn3c2C)c(OC)c1	.	7.5%	.	.	.	.
Cc1ccc2nc(NC(=O)c3ccc(NS(=O)(=O)c4cccs4)cc3)sc2c1	29.0*	-0.1%	?	14.7	0.465µM*	-13.0%
CC(=O)NC12CC3CC(C1)CC(C(=O)N1CCN(S(=O)(=O)c4cccc(C(F)(F)F)c4)CC1)(C3)C2	.	-12.5%	13.1µM*	.	?	.
CC1(C)C(=O)OC(c2cc(Br)ccc2O)C(C)(C)C1=O (stereo not given)	0.3	2.3%	11.7µM*	-13.9	30.6%	-5.1%
S=C(Nc1ccc2cn[nH]c2c1)Nc1ccc2cn[nH]c2c1	.	.	.	.	.	-4.8%
CCOc1cc(/C=C(\C#N)C(=O)Nc2ccccn2)ccc1O	12.8*	17.8µM*	32.3%	44.5	13.6%	-23.1%
NC(=O)C1CCN(c2nc(-c3cccc(Br)c3)cs2)CC1	.	.	?	.	-27.2%	.
Cc1ccc(CCNCc2c(C(=O)O)c(C)n(-c3ccccc3)c2C)cc1	6.5	?	-23.0%	-9.7	?	6.1%
O=C(OCc1ccccc1)N1CCOCCN(C(=O)OCc2ccccc2)CCOCC1	-1.7	13.7%	?	1.4	0.0%	3.2%
CCOc1ccc(C(=O)Nc2ccc3nc(SCC(=O)N4CCOCC4)sc3c2)cc1	.	0.1%	.	.	.	.
N#CC(C(=O)c1ccco1)c1ccccn1 (stereo not given)	16.6*	-13.1%	60.0%	25.7	1.8%	-21.9%
COc1ccccc1NS(=O)(=O)c1cc(C(=O)N2CCN(C/C=C/c3ccccc3)CC2)ccc1C	-3.9	35.5µM*	11.1%	-19.7	-15.2%	10.8%
CCOC(=O)C1(CCOc2ccccc2)CCN(Cc2ccc(F)c(OC)c2)CC1	0.7	13.1%	-65.4%	-0.3	14.7µM*	-19.2%
CC1(C)NC(=O)N(CC(=O)OCc2cc(=O)n3cc(Br)ccc3n2)C1=O	3.2	7.3%	35.4%	-7.3	31.4%	.
Cc1cccn2c(=O)nc(SCC(=O)NCCc3ccccc3)nc12	.	3.6%	15.6%	.	-13.1%	.
CCC(C)(C)NC(=O)C(c1cccn1C)N(Cc1ccc(OC)cc1)C(=O)Cn1nnc2ccccc21 (stereo not given)	-1.8	-7.7%	9.28µM*	-8.6	?	14.8%
COc1ccc(/C=N/NC(=O)CN(C)C(=O)OCc2ccccc2)cc1OC	-4.4	4.6%	0.0%	15.6	?	-8.8%
COc1ccc(NC(=O)c2cccs2)cn1	25.9*	14.5%	17.6%	61.5*	102.0%	-48.9%
Nc1c(C(=O)Nc2ccc(Br)cc2)sc2nc(-c3ccncc3)ccc12	16.9	-0.2%	.	18.2	.	.
O=C(c1ccc(F)cc1)N1CCN(c2ccc([N+](=O)[O-])c(N3CCCCC3)c2)CC1	-3.9	-15.3%	-9.2%	-13.3	?	-17.3%
COc1ccc(/C=C(/NC(=O)c2ccccc2)C(=O)N/N=C/c2sccc2C)cc1	-4.2	-1.1%	-6.8%	14.8	33.3%	2.5%
CCOc1c(OC(C)=O)ccc(/C=C/c2ccc3cccc(OC)c3n2)c1[N+](=O)[O-]	39.8*	-22.1%	4.65µM*	36.0*	-2.8%	6.3%
SMILES	CHX counter	Sm TGR inh	Pf growth 48h	Shiga inhibitor	Pf growth 96h	NS1 function inh
O=C(Cn1cnc2ccccc21)Nc1ccc2c(c1)OCCCO2	.	-0.8%	40.8%	.	34.4%	.
N/C(=N\OC(=O)c1ccc(Cl)c(Cl)c1)c1ccccn1	19.0*	9.3%	-52.4%	106.8*	65.0%	-130.1%
COc1cc(N)ccc1NC(=O)c1cccs1	13.2*	-0.1%	?	6.0	21.1%	13.9%
O=C(Nc1cccc(-c2nnc(-c3ccccc3)o2)c1)c1ccc(Br)o1	15.3	-3.9%	14.1%	19.4	23.9%	-16.2%
Cc1ccc(-c2ccc(CCC(=O)O)n2-c2ccc(C(C)C)cc2)cc1	.	39.8µM*	.	.	.	.
CN(C)Cc1c(C(=O)Nc2ccccc2)[nH]c2ccccc12	.	-4.4%	2.94µM*	.	9.28µM*	.
